For eight compounds, Potency results are on record in PubChem BioAssay (NCATS).

The structures appear in SMILES notation. Results filed as inconclusive are left out. Where a call stands in place of a potency, no number is given. The source made the active and inactive calls. Calls come from the whole dose curve; as a rule, active = well fitted inhibition curve with a large enough effect; inconclusive = small, poorly fitted or top-dose-only effect; inactive = flat fitted curve, though single readings scatter.

The assay deals with CP194. Briefly: qHTS profiling for inhibitors of Plasmodium falciparum proliferation (AID 504749). Note: nearly all actives have a fitted effect of over 60% in size. The settings on record: P. falciparum in erythrocytes, SYBR Green DNA, 72 h; series mostly up to 28.7 µM. Put shortly:
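Infected RBCs, 0.3% parasitemia/2.5% Hct final; cpd 72 h, 37 C, 5% CO2; lysis buffer with saponin/triton/SYBR Green I, o/n RT dark; FI 485/535; norm. to artemisinin (0.29 uM) and DMSO.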
(In general: In qHTS, concentration-response curves come from the screen itself.)
On to `CCc1c2c(nc3ccc(OC(=O)N4CCC(N5CCCCC5)CC4)cc13)-c1cc3c(c(=O)n1C2)COC(=O)[C@]3(O)CC`, for which the Potency result was “inactive”. As for `CC(C)NCC(O)c1ccc(NS(C)(=O)=O)cc1` (stereo not drawn), the Potency result was “inactive”.

`CC(C)OC(=O)C(C(=O)OC(C)C)=C1SC=CS1`: the Potency entry was “inactive”.

Regarding `CC[C@H](C)C(=O)O[C@H]1C[C@@H](C)C=C2C=C[C@H](C)[C@H](CC[C@@H]3C[C@@H](O)CC(=O)O3)[C@H]21`, the Potency result was “inactive”.

As for `O=c1cc(O)c(Cl)c[nH]1`, the Potency entry is “inactive”. `CC(=O)Oc1ccccc1C(=O)Nc1ncc([N+](=O)[O-])s1`: the Potency result was “inactive”. With `COc1ccc(C(=O)CC(=O)c2ccc(C(C)(C)C)cc2)cc1` the entry was “inactive”; with `CNC1CCCN(c2c(F)cc3c(=O)c(C(=O)O)cn(C4CC4)c3c2OC)C1` (stereo not drawn), “inactive”.
